# Results taken from the supplement of paper PMC10646978.
# ± gives the standard deviation.
# Experiments:
# Conditions in all cases: modulator concentration 10 µM
# [1] = system: RAW-Dual (murine macrophage reporter line); assay: NF-kB reporter (SEAP) activity fold change vs agonist alone; higher = enhanced NF-kB activity
# Procedure, shortened: (§1)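 In 384-well plates holding 50 000 RAW-Dual murine macrophage reporter cells per well, compound at 10 μM final was pre-incubated for 1 hour at 37 °C, after which a PRR agonist was added overnight. Supernatant SEAP read with QUANTI-Blue at 620 nm absorbance reported NF-κB, and Lucia luciferase read with QUANTI-Luc luminescence reported IRF. Fold change values come from dividing each reporter signal by the mean of agonist-only control wells on the same plate, averaged over replicate plates with propagated errors.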
# [2] = system: RAW-Dual (murine macrophage reporter line); assay: IRF reporter (Lucia luciferase) activity fold change vs agonist alone; higher = enhanced IRF activity
# Procedure, shortened: as §1
# [3] = system: RAW-Dual (murine macrophage reporter line); assay: viability score (confluency relative to resting cells, overnight) (fraction); higher = more viable, active = viable (0.7 or more)
# Procedure, shortened: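 RAW-Dual macrophages in 384-well plates were exposed overnight to compound at 10 μM final. Confluency was imaged with IncuCyte, and two confluency masks were generated with IncuCyte software over all imaged wells. The viability score is confluency expressed relative to resting cells. Compounds were called viable if both masks exceeded 70% of resting cells.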
# [4] = agonist: CpG ODN 1826 0.5 ug/mL
Structure (SMILES),"NF-kB reporter [1, 4]",NF-kB reporter ([1]; agonist: LPS 0.1 ug/mL),NF-kB reporter ([1]; agonist: MPLA […]),IRF reporter ([2]; agonist: 3'3'-cGAMP 10 ug/mL),IRF reporter ([2]; agonist: LPS 0.1 ug/mL),IRF reporter ([2]; agonist: MPLA […]),viability score [3]
CC12CCC3C(CCC4CC(O)CCC43C)C1CCC2O (centres undefined),1.23 ± 0.29,0.968 ± 0.059,2.43 ± 1.5,0.891 ± 0.037,1.13 ± 0.18,1.21 ± 0.14,0.963 (active)
CC(C)c1ccc2c(c1O)CCC1C3=C(CCC21C)C(=O)OC3 (centres undefined),0.921 ± 0.072,0.815 ± 0.11,0.986 ± 0.093,0.939 ± 0.029,1.11 ± 0.19,1.23 ± 0.26,1.03 (active)
COc1ccc(-n2c(C)nc3ccc(NC(=O)CC4CCCC4)cc3c2=O)cc1,1.14 ± 0.14,1.06 ± 0.13,0.932 ± 0.075,0.946 ± 0.048,0.925 ± 0.073,0.875 ± 0.15,1.01 (active)
CCOC(=O)c1ccccc1-c1ccc(C=C2C(=O)NC(=O)N(c3ccc(C)cc3)C2=O)o1,0.912 ± 0.071,0.931 ± 0.058,0.971 ± 0.087,0.999 ± 0.061,1.4 ± 0.081,1.7 ± 0.14,0.951 (active)
CC(C)=CCOc1c2occc2cc2ccc(=O)oc12,1.13 ± 0.27,0.823 ± 0.064,0.957 ± 0.088,1.09 ± 0.047,1.47 ± 0.17,1.58 ± 0.21,0.95 (active)
C1CCc2nnnn2CC1 [Prestw-162],1.27 ± 0.3,0.966 ± 0.18,1.03 ± 0.1,0.941 ± 0.039,1.11 ± 0.17,1.03 ± 0.23,1.01 (active)
CC12CCC3C(CCC4CC(O)CCC43C)C1CCC2=O (centres undefined),0.888 ± 0.066,1.04 ± 0.051,0.98 ± 0.021,0.949 ± 0.1,0.985 ± 0.033,0.972 ± 0.11,1.01 (active)
COc1ccc(CCNCc2ccc3ccccc3c2)cc1,0.853 ± 0.068,0.755 ± 0.051,1.65 ± 0.11,0.88 ± 0.06,0.98 ± 0.13,2.58 ± 0.29,0.123 (inactive)
O=C1NC(=O)C(=Cc2cc(Br)ccc2OCc2ccc(Cl)cc2Cl)C(=O)N1,0.887 ± 0.05,0.945 ± 0.071,0.794 ± 0.058,0.949 ± 0.033,0.751 ± 0.11,0.822 ± 0.16,0.991 (active)
COc1ccc2c(c1O)-c1c(OC)c(OC)cc3c1C(C2)N(C)CC3 (centres undefined),0.618 ± 0.051,0.905 ± 0.088,1.1 ± 0.1,0.903 ± 0.046,1.29 ± 0.14,1.45 ± 0.17,1.04 (active)
Cc1ccccc1N1C(=O)C(=Cc2ccc(-c3ccc(C(=O)O)c(Cl)c3)o2)C(=O)NC1=S,0.617 ± 0.049,1.05 ± 0.067,0.9 ± 0.066,0.692 ± 0.017,1.24 ± 0.24,0.964 ± 0.2,1.01 (active)
Cc1cc(C(=O)N2C3CCC2c2cncnc2C3)n(C)n1 (centres undefined),0.979 ± 0.074,1.01 ± 0.085,0.917 ± 0.046,0.983 ± 0.085,1.19 ± 0.096,1.11 ± 0.22,1 (active)
O=C(CCCN1CCC(n2c(=O)[nH]c3ccccc32)CC1)c1ccc(F)cc1 [Prestw-484],0.641 ± 0.18,1.11 ± 0.096,1.02 ± 0.097,0.851 ± 0.035,1.1 ± 0.12,1.33 ± 0.14,1 (active)
Cl.Clc1ccc(C(OCCN2CCCCC2)c2ccccc2)cc1 (centres undefined),0.656 ± 0.26,0.756 ± 0.051,0.721 ± 0.049,0.543 ± 0.023,1.25 ± 0.15,1.24 ± 0.14,0.652 (inactive)
CC(C(O)c1ccccc1)N(C)C (centres undefined),0.96 ± 0.084,0.883 ± 0.065,0.955 ± 0.091,0.995 ± 0.031,1.26 ± 0.12,1.3 ± 0.19,1 (active)
COc1cc2c(c(OC)c1OC)-c1ccc(OC)c(=O)cc1C(NC(C)=O)CC2 (centres undefined),2.37 ± 0.14,1.47 ± 0.092,2.59 ± 0.15,0.0948 ± 0.0032,1.87 ± 0.21,2.02 ± 0.27,0.673 (inactive)
CC(C)(C)NCC(O)c1cc(Cl)c(N)c(Cl)c1 (centres undefined) [Prestw-345],1.89 ± 0.13,0.945 ± 0.072,1.29 ± 0.044,1.03 ± 0.04,0.886 ± 0.06,0.933 ± 0.09,0.988 (active)
Cc1cc(C(=O)N2C3CCC2c2cncnc2C3)c(C)o1 (centres undefined),1.03 ± 0.087,1.06 ± 0.092,1 ± 0.036,0.974 ± 0.066,0.94 ± 0.06,0.832 ± 0.13,0.999 (active)
Cc1cc(N2CCNCC2)c2ccccc2n1,0.0643 ± 0.01,0.789 ± 0.062,0.899 ± 0.092,0.561 ± 0.045,1.15 ± 0.31,1.15 ± 0.16,0.994 (active)
C=C(C)C1Cc2c(ccc3c2OC2COc4cc(OC)c(OC)cc4C2C3=O)O1 (centres undefined),1.6 ± 0.13,1.02 ± 0.1,1.75 ± 0.18,0.515 ± 0.028,1.64 ± 0.27,2.07 ± 0.4,0.924 (active)
Cc1ccc(-c2nn(-c3ccccc3)cc2C=C2C(=O)NC(=O)NC2=O)o1,1 ± 0.094,1.07 ± 0.066,1 ± 0.08,1.01 ± 0.037,1.42 ± 0.23,1.16 ± 0.072,1.01 (active)
COc1ccc(CCNCc2cccc3ccccc23)cc1OC,0.222 ± 0.016,0.82 ± 0.059,0.867 ± 0.058,0.872 ± 0.047,1.32 ± 0.093,1.44 ± 0.14,0.947 (active)
COc1ccc2c(c1)[nH]c1c(C)nccc12,0.6 ± 0.047,0.885 ± 0.074,0.949 ± 0.09,0.431 ± 0.019,0.653 ± 0.11,0.594 ± 0.11,1.03 (active)
CC12CCC3C(CCC4CC(=O)CCC43C)C1CCC2=O (centres undefined),1.29 ± 0.32,1.03 ± 0.058,0.933 ± 0.075,1.04 ± 0.044,1.23 ± 0.18,1.23 ± 0.17,0.997 (active)
C[C@@H]1CC[C@H]2[C@@H](C)C(=O)O[C@@H]3O[C@@]4(C)CC[C@@H]1[C@]32OO4,0.961 ± 0.086,0.916 ± 0.052,1.11 ± 0.11,1.04 ± 0.048,1.13 ± 0.065,1.17 ± 0.099,0.985 (active)
CC(C)N(CCC(C(N)=O)(c1ccccc1)c1ccccn1)C(C)C (centres undefined),0.86 ± 0.23,0.945 ± 0.09,0.99 ± 0.067,0.849 ± 0.064,0.94 ± 0.2,1.12 ± 0.13,0.998 (active)
COC(=O)c1ccc(N2C(=O)NC(=O)C(=Cc3ccc(OCc4ccccc4F)cc3)C2=O)cc1,1.06 ± 0.11,1.04 ± 0.057,0.88 ± 0.056,0.942 ± 0.043,1.25 ± 0.24,1.08 ± 0.25,1 (active)
